In the supplement of paper PMC10849652:
Of roughly 7,900 targets only a part is listed; those with a hit were picked by preference. About 0.6% of all pairs of compound and target were hits.

Key:
Assay in all cases: log2 fold change, soluble protein after heating vs DMSO (PISA); higher = thermal stabilisation; K562 cells, 10 uM, 30 min; active = over 0.2 and 3.5 SD of the protein, either way, in both replicates (recomputed)
[1] = compound: CC1=C(C=C(C=C1)NC(=O)C2=CC(=CC=C2)C(C)(C)C#N)NC3=CC4=C(C=C3)N=CN(C4=O)C
Procedure, shortened: (§1)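 Quantification of soluble protein used TMTpro 16plex LC-MS/MS, with channel sums equalised. Samples were the supernatant after 21,000xg for 90 min of pooled aliquots from K562 cells (2×10^6 cells/mL) treated with 10 μM compound for 30 min, heated for 3 min over 48°C-58°C, and extracted in PBS with 0.5% NP-40 at 4°C. Values, from duplicates, describe thermal stability against control samples on a log2 fold-change scale.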

[2] = compound: CC1=C(C=C(C=C1)NC(=O)C2=CC(=CC=C2)N(C)C)NC(=O)C3=CC=C(C=C3)O
Procedure, shortened: as §1

[3] = compound: CC1=CC=C(C=C1)SC2=C3C=C(SC3=CN=C2)C(=O)N
Procedure, shortened: as §1

[4] = compound: CC1=NC(=CC=C1)C2=C(N=C(N2)C(C)(C)C)C3=CC4=NC=CN=C4C=C3
Procedure, shortened: as §1

Nexturastat A = compound: CCCCN(Cc1ccc(C(=O)NO)cc1)C(=O)Nc1ccccc1 [Nexturastat A]
Procedure, shortened: as §1

vemurafenib = compound: CCCS(=O)(=O)Nc1ccc(F)c(C(=O)c2c[nH]c3ncc(-c4ccc(Cl)cc4)cc23)c1F [vemurafenib]
Procedure, shortened: as §1

[5] = compound: CCCS(=O)(=O)Nc1ccc(F)c(C(=O)c2c[nH]c3ncc(Cl)cc23)c1F
Procedure, shortened: as §1

[6] = compound: CCCc1cc(C)[nH]c(=O)c1CNC(=O)c1cc(-c2ccnc(N3CCN(C)CC3)c2)cc2c1cnn2C(C)C
Procedure, shortened: as §1

givinostat = compound: CCN(CC)Cc1ccc2cc(COC(=O)Nc3ccc(C(=O)NO)cc3)ccc2c1 [givinostat]
Procedure, shortened: as §1

barasertib = compound: CCN(CCCOc1ccc2c(Nc3cc(CC(=O)Nc4cccc(F)c4)[nH]n3)ncnc2c1)CCOP(=O)(O)O [barasertib]
Procedure, shortened: as §1

Measured: log2 fold change

LMBR1 isoform 3 (UniProt Q8WVP7)
inactive: [1] -0.156 | [2] 0.17 | [3] 0.128 | [4] 0.036 | Nexturastat A 0.134 | vemurafenib 0.049 | [5] 0.175 | [6] -0.086 | givinostat 0 | barasertib -0.007

KMT5A (UniProt Q9NQR1)
inactive: [1] 0.07

ILK (UniProt Q13418)
inactive: [1] -0.179 | [2] -0.053 | [3] 0.025 | [4] -0.208 | Nexturastat A 0.135 | vemurafenib -0.075 | [5] -0.005 | [6] -0.031 | givinostat 0.041 | barasertib 0.019

KPNA1 (UniProt P52294)
inactive: [1] -0.034 | [2] -0.056 | [3] -0.021 | [4] -0.041 | Nexturastat A 0.084 | vemurafenib 0.035 | [5] 0.026 | [6] 0.034 | givinostat 0.086 | barasertib 0.012

MEAK7 (UniProt Q6P9B6)
Sequence of UniProt Q6P9B6 (Q6P9B6 whole entry, looked up): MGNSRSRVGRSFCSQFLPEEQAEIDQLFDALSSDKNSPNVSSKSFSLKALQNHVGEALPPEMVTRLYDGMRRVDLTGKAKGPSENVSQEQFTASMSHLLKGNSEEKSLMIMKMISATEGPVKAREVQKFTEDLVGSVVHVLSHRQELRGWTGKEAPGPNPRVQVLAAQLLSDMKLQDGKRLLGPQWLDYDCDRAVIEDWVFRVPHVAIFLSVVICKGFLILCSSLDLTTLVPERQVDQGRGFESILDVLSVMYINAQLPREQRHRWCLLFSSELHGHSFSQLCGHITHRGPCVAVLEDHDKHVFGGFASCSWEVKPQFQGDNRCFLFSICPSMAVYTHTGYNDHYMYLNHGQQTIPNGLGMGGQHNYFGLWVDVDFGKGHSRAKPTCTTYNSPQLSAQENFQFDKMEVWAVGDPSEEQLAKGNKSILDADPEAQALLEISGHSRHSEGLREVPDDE
inactive: [1] 0.081 | [2] 0.053 | [3] -0.005 | [4] 0.015 | Nexturastat A -0.006 | vemurafenib 0.012 | [5] 0.067 | [6] -0.055 | givinostat 0.085 | barasertib 0.025

KDELR2 (UniProt P33947)
inactive: [1] 0.058 | [2] 0.099 | [3] 0.064 | [4] -0.094 | Nexturastat A -0.13 | vemurafenib -0.079 | [5] -0.054 | [6] -0.128 | givinostat -0.064 | barasertib 0.036

MAP2K3 isoform 3 (UniProt P46734)
Sequence of UniProt P46734 (P46734 whole entry, looked up): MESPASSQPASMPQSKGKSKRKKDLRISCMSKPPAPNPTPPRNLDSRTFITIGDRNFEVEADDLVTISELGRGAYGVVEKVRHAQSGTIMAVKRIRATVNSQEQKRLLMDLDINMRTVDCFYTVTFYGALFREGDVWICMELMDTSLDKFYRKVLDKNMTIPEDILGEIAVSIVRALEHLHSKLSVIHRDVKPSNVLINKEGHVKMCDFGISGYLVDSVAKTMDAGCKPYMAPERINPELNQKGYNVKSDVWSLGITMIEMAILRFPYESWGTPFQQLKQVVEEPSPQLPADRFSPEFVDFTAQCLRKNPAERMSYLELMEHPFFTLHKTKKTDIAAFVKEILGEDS
inactive: [1] -0.071 | [2] -0.074 | [3] -0.051 | [4] -0.08 | Nexturastat A 0.103 | vemurafenib -0.031 | [5] -0.008 | [6] 0.021 | givinostat 0.002 | barasertib 0.042

LYPLA2 (UniProt O95372)
Sequence of UniProt O95372 (O95372 whole entry, looked up): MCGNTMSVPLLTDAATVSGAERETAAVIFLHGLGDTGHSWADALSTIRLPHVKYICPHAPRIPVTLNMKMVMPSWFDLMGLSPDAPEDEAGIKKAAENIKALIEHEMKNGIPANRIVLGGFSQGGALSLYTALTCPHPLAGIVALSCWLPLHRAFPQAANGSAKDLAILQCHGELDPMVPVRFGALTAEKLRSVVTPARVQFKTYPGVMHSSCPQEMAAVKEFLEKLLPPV
inactive: [1] 0.043 | [2] -0.131 | [3] 0.082 | [4] -0.056 | Nexturastat A -0.071 | vemurafenib 0.132 | [5] 0.038 | [6] -0.001 | givinostat -0.055 | barasertib -0.099

LARP1 (UniProt Q6PKG0)
inactive: [1] 0.01 | [2] 0.032 | [3] -0.035 | [4] 0.029 | Nexturastat A 0.142 | vemurafenib -0.033 | [5] -0.03 | [6] 0.046 | givinostat 0.012 | barasertib -0.006

KIF13A (UniProt Q9H1H9)
inactive: [1] -0.005 | [2] 0.021 | [3] -0.005 | [4] -0.004 | Nexturastat A 0.018 | vemurafenib -0.045 | [5] 0.04 | [6] -0.005 | givinostat -0.021 | barasertib -0.009

KCTD10 (UniProt Q9H3F6)
Sequence of UniProt Q9H3F6 (Q9H3F6 whole entry, looked up): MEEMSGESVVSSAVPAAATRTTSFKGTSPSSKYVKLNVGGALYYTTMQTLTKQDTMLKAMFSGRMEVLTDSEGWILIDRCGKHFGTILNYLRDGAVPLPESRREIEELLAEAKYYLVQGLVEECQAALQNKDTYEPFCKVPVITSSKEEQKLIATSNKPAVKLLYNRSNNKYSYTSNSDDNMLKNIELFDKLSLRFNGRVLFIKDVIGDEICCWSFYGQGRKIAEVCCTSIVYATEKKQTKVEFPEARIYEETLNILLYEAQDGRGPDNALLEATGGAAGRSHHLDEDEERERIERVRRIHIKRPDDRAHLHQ
inactive: [1] -0.055 | [2] 0.022 | [3] -0.025 | [4] 0.017 | Nexturastat A 0.051 | vemurafenib -0.013 | [5] -0.029 | [6] 0.024 | givinostat 0.025 | barasertib 0.021

MARCKS (UniProt P29966)
inactive: [1] -0.001 | [2] -0.066 | [3] 0.01 | [4] 0.072 | Nexturastat A -0.104 | vemurafenib 0.047 | [5] -0.004 | [6] 0.252 | givinostat -0.096 | barasertib 0.005

MAP4K4 isoform 3 (UniProt O95819)
Sequence of UniProt O95819 (O95819 whole entry, looked up): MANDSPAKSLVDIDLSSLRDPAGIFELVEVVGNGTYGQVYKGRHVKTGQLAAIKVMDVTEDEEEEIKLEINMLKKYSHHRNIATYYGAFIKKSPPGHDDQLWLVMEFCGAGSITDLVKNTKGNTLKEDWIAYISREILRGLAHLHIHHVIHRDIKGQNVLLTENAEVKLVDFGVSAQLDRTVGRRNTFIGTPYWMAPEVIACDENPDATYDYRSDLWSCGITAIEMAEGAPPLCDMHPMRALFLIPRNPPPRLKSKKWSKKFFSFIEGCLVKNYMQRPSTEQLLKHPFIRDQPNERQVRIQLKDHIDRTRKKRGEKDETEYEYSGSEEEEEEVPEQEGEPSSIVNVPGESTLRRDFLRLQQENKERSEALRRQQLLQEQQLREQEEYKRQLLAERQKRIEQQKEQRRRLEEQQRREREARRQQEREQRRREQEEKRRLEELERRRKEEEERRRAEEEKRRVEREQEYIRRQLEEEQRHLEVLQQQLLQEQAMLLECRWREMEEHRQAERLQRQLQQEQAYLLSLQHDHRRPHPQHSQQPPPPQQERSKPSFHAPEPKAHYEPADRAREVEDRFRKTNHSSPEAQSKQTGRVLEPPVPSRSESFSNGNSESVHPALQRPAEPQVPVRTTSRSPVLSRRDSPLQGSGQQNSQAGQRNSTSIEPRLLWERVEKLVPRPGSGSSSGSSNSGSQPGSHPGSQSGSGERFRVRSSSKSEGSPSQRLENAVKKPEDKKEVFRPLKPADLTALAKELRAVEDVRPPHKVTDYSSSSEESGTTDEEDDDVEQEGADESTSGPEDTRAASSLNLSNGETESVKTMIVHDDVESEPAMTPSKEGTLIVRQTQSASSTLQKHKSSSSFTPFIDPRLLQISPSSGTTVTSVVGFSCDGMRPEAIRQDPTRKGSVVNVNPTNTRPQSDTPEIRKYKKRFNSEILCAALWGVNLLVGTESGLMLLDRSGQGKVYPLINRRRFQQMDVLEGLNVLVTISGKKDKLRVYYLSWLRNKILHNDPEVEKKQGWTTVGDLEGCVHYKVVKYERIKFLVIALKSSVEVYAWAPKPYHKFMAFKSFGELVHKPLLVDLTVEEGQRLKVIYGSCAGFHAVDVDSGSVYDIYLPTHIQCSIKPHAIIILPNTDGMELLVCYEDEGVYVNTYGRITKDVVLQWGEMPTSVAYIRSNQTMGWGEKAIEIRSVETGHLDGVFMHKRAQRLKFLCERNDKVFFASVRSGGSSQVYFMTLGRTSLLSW
inactive: [1] -0.166 | [2] 0.013 | [3] 0.022 | [4] 0.012 | Nexturastat A 0.033 | vemurafenib -0.007 | [5] 0.028 | [6] -0.02 | givinostat 0.017 | barasertib -0.012

LARP7 isoform 3 (UniProt Q4G0J3)
Sequence of UniProt Q4G0J3 (Q4G0J3 whole entry, looked up): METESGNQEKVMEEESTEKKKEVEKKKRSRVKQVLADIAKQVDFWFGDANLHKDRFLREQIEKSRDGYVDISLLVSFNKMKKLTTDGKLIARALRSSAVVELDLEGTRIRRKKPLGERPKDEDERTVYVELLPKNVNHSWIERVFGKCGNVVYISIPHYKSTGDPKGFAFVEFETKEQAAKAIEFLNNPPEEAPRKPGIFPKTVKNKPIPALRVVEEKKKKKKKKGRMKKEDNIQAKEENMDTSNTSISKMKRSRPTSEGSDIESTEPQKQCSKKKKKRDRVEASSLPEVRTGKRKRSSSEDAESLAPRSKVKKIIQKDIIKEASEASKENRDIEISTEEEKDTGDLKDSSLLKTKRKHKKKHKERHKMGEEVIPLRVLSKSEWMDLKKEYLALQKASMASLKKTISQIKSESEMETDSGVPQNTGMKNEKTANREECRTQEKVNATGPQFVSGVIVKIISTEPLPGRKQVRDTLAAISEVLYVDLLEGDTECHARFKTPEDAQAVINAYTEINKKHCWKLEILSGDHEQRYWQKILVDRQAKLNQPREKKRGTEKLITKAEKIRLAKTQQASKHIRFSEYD
inactive: [1] -0.011 | [2] 0.054 | [3] -0.03 | [4] -0.053 | Nexturastat A 0.016 | vemurafenib 0.027 | [5] 0.045 | [6] 0.004 | givinostat -0.03 | barasertib 0

MED8 isoform 2 (UniProt Q96G25)
inactive: [1] -0.085 | [2] 0.038 | [3] -0.03 | [4] 0.089 | Nexturastat A 0.045 | [5] -0.027 | [6] 0.081 | givinostat -0.038 | barasertib -0.059
active: vemurafenib 0.36

LTN1 isoform 3 (UniProt O94822)
inactive: [1] -0.013 | [2] -0.031 | [3] -0.008 | [4] -0.006 | Nexturastat A 0.104 | vemurafenib 0.039 | [5] 0.058 | [6] 0.017 | givinostat 0.065 | barasertib 0.042

MARCKSL1 (UniProt P49006)
inactive: [1] 0.039 | [2] 0.011 | [3] -0.111 | [4] 0.032 | Nexturastat A -0.127 | vemurafenib 0.005 | [5] -0.125 | [6] 0.005 | givinostat 0.041 | barasertib 0.034

JMJD6 isoform 3 (UniProt Q6NYC1)
inactive: [1] 0.055 | [2] -0.085 | [3] 0.092 | [4] 0.024 | Nexturastat A -0.147 | vemurafenib 0.002 | [5] 0.049 | [6] 0.071 | givinostat -0.095 | barasertib -0.007

IMMT isoform 4 (UniProt Q16891)
inactive: [1] 0.009 | [2] 0.012 | [3] 0.032 | [4] 0.032 | Nexturastat A -0.027 | vemurafenib -0.007 | [5] 0.002 | [6] -0.045 | givinostat -0.022 | barasertib 0.001

MAP2K1 (UniProt Q02750)
Sequence of UniProt Q02750 (Q02750 whole entry, looked up): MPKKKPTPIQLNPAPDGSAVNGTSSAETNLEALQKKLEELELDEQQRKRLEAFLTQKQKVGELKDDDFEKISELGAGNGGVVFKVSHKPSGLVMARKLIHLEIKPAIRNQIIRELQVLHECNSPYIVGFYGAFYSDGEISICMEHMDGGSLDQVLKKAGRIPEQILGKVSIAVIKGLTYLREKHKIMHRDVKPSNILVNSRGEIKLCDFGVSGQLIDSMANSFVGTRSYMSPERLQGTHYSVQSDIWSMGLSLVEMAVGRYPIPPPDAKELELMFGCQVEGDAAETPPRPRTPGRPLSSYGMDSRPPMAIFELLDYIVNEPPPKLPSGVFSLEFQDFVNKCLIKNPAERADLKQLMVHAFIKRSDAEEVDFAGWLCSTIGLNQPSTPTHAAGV
inactive: [1] -0.013 | [2] 0.001 | [3] 0.029 | [4] 0.049 | Nexturastat A -0.061 | vemurafenib -0.009 | [5] 0.018 | [6] 0.129 | givinostat 0.007 | barasertib 0.005

MAPK8 isoform 3 (UniProt P45983)
inactive: [1] -0.038 | [2] -0.026 | [3] -0.015 | [4] -0.012 | Nexturastat A -0.099 | vemurafenib 0.027 | [5] 0.012 | [6] 0.016 | givinostat 0.119 | barasertib 0.056

MAPRE3 (UniProt Q9UPY8)
inactive: [1] 0 | [2] -0.002 | [3] -0.021 | [4] 0.074 | Nexturastat A -0.07 | vemurafenib 0.041 | [5] 0.06 | [6] 0.136 | givinostat -0.037 | barasertib 0.027

LMF2 (UniProt Q9BU23)
inactive: [1] 0.009 | [2] -0.07 | [3] 0.025 | [4] -0.078 | Nexturastat A -0.022 | vemurafenib 0.067 | [5] -0.022 | [6] 0.016 | givinostat 0.033 | barasertib -0.002

MAN2B2 (UniProt Q9Y2E5)
inactive: [1] 0.017 | [2] 0.049 | [3] 0.033 | [4] -0.056 | Nexturastat A -0.062 | vemurafenib -0.105 | [5] -0.17 | [6] 0.139 | givinostat 0.014 | barasertib 0.041

MAPK14 isoform 2 (UniProt Q16539)
inactive: [2] 0.649 | [3] 0.024 | [4] 0.036 | Nexturastat A 0.064 | vemurafenib 0.095 | [5] 0.219 | [6] 0.026 | givinostat 0.107 | barasertib -0.005
active: [1] 1.9

LEO1 (UniProt Q8WVC0)
inactive: [1] -0.086 | [2] -0.113 | [3] 0 | [4] -0.075 | Nexturastat A 0.109 | vemurafenib -0.025 | [5] 0.033 | [6] 0.029 | givinostat 0.118 | barasertib 0.032

IRF3 (UniProt Q14653)
Sequence of UniProt Q14653 (Q14653 whole entry, looked up): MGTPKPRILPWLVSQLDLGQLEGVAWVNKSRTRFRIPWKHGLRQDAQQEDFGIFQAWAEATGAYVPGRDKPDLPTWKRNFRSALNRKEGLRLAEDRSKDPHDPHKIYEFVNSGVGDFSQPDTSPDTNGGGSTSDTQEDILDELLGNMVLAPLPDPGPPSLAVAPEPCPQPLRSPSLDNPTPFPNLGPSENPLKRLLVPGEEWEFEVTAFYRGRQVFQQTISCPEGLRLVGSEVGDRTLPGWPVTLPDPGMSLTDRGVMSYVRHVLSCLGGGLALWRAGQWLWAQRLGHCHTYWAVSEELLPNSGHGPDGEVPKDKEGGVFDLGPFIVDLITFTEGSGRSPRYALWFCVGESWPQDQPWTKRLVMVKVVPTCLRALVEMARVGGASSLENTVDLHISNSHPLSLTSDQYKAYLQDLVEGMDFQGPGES
inactive: [1] 0.18 | [2] -0.081 | [3] 0.011 | [4] 0.077 | Nexturastat A -0.046 | vemurafenib 0.074 | [5] 0.098 | [6] 0.011 | givinostat 0.031 | barasertib -0.015

INTS7 (UniProt Q9NVH2)
inactive: [1] 0.134 | [2] -0.007 | [3] 0.088 | [4] 0.091 | Nexturastat A -0.001 | vemurafenib 0.039 | [5] 0.018 | [6] 0.027 | givinostat 0.242 | barasertib 0.022

LEMD2 (UniProt Q8NC56)
inactive: [1] -0.068 | [2] -0.02 | [3] 0.038 | [4] 0.051 | Nexturastat A -0.002 | vemurafenib -0.001 | [5] 0.045 | [6] 0.002 | givinostat -0.022 | barasertib 0.017

IPO13 (UniProt O94829)
Sequence of UniProt O94829 (O94829 whole entry, looked up): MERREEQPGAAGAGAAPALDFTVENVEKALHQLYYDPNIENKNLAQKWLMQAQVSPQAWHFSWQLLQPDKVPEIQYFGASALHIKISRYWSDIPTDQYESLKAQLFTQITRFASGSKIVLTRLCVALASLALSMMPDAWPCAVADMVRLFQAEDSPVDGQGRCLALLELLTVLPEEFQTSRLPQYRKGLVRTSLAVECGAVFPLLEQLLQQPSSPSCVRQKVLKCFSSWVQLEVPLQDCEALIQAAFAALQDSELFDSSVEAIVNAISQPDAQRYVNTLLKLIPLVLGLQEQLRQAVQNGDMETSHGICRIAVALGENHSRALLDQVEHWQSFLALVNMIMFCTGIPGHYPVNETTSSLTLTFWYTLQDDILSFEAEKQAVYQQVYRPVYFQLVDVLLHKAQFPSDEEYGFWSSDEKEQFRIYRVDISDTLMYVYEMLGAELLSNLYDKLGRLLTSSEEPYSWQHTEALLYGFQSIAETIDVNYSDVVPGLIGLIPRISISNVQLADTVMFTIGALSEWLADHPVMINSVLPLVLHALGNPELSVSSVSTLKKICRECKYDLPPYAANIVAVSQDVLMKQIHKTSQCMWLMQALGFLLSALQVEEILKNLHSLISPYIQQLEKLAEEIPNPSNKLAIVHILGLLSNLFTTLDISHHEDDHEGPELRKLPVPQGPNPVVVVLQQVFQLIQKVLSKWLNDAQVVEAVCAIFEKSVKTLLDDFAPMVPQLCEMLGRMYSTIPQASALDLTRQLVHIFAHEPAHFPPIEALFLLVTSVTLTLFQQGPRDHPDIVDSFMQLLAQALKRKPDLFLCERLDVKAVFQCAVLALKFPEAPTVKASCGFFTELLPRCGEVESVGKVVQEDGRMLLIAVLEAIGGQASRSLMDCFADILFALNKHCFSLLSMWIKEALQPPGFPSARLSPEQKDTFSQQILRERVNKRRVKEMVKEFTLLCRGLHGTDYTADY
inactive: [1] 0.068 | [2] -0.013 | [3] -0.008 | [4] -0.027 | Nexturastat A -0.03 | vemurafenib -0.01 | [5] 0.047 | [6] 0.009 | givinostat -0.011 | barasertib 0.044
